Drawing on publication PMC11102866, “Nucleosome-bound NR5A2 structure reveals pioneer factor mechanism by DNA minor groove anchor competition”, this text covers binding signal for 8 molecules.

Assay [1] addresses NR5A2 wild type;histone octamer (Homo sapiens;, UniProt O00482;C0HKE1;Q6ZWY9;P84244;P62806 1-541;2-130;2-126;2-136;2-103, |). Nature of the assay: SeEN-seq (EMSA of nucleosome library followed by sequencing); 0.8 uM human NR5A2; 20 mM Tris-HCl pH 7.5, 120 mM NaCl, 1 mM MgCl2, 10 uM ZnCl2, 1 mM DTT, 100 ug/ml BSA, room temperature, 30 min; 0.1 uM nucleosome library; high values mean tight binding. A general note: In EMSA bound probe runs differently from free probe, usually more slowly.

Assay [2] has as its target mouse Nr5a2 wild type;histone octamer (Mus musculus;, UniProt P45448;C0HKE1;Q6ZWY9;P84244;P62806 1-560;2-130;2-126;2-136;2-103, |). Briefly: SeEN-seq (EMSA of nucleosome library followed by sequencing); 1.2 uM mouse Nr5a2; 20 mM Tris-HCl pH 7.5, 120 mM NaCl, 1 mM MgCl2, 10 uM ZnCl2, 1 mM DTT, 100 ug/ml BSA, room temperature, 30 min; 0.1 uM nucleosome library; high values mean tight binding.

B1: 127 (nucleosome)
DNA 1: ATCCTGGAGAATCCCGGTGCCGAGGCCGCTCAATTGGTCGTAGACAGCTCTAGCACCGCTTAAACGCACGTACGCGCTGTCCCCCGCGTTTTAACCGCCAAGGGGATTACTCCCTAGTCTCCAGGCACGTCAAGGCCATATACATCCTGTGAT
DNA 2: ATCACAGGATGTATATGGCCTTGACGTGCCTGGAGACTAGGGAGTAATCCCCTTGGCGGTTAAAACGCGGGGGACAGCGCGTACGTGCGTTTAAGCGGTGCTAGAGCTGTCTACGACCAATTGAGCGGCCTCGGCACCGGGATTCTCCAGGAT
modifications: reconstituted with mouse histones H2A, H2B, H3.3 and H4
For B1, the binding signal is 4.33 log2 enrichment (bound/unbound, relative to Widom 601) in assay [1] and 3.32 log2 enrichment (bound/unbound, relative to Widom 601) in assay [2].

B2: 133 (nucleosome)
DNA 1: ATCCTGGAGAATCCCGGTGCCGAGGCCGCTCAATTGGTCGTAGACAGCTCTAGCACCGCTTAAACGCACGTACGCGCTGTCCCCCGCGTTTTAACCGCCAAGGGGATTACTCCCTAGTCTCCAGGCACGTGTCAGTCAAGGCCATCCTGTGAT
DNA 2: ATCACAGGATGGCCTTGACTGACACGTGCCTGGAGACTAGGGAGTAATCCCCTTGGCGGTTAAAACGCGGGGGACAGCGCGTACGTGCGTTTAAGCGGTGCTAGAGCTGTCTACGACCAATTGAGCGGCCTCGGCACCGGGATTCTCCAGGAT
modifications: reconstituted with mouse histones H2A, H2B, H3.3 and H4
Turning to B2, the binding signal in assay [1] is 4.27 log2 enrichment (bound/unbound, relative to Widom 601); in assay [2], 3.65 log2 enrichment (bound/unbound, relative to Widom 601).

B3: 128 (nucleosome)
DNA 1: ATCCTGGAGAATCCCGGTGCCGAGGCCGCTCAATTGGTCGTAGACAGCTCTAGCACCGCTTAAACGCACGTACGCGCTGTCCCCCGCGTTTTAACCGCCAAGGGGATTACTCCCTAGTCTCCAGGCACGTTCAAGGCCAATACATCCTGTGAT
DNA 2: ATCACAGGATGTATTGGCCTTGAACGTGCCTGGAGACTAGGGAGTAATCCCCTTGGCGGTTAAAACGCGGGGGACAGCGCGTACGTGCGTTTAAGCGGTGCTAGAGCTGTCTACGACCAATTGAGCGGCCTCGGCACCGGGATTCTCCAGGAT
modifications: reconstituted with mouse histones H2A, H2B, H3.3 and H4
Regarding B3, the binding signal in assay [1] was 5.29 log2 enrichment (bound/unbound, relative to Widom 601); in assay [2], 4.1 log2 enrichment (bound/unbound, relative to Widom 601).

B4: 129 (nucleosome)
DNA 1: ATCCTGGAGAATCCCGGTGCCGAGGCCGCTCAATTGGTCGTAGACAGCTCTAGCACCGCTTAAACGCACGTACGCGCTGTCCCCCGCGTTTTAACCGCCAAGGGGATTACTCCCTAGTCTCCAGGCACGTGTCAAGGCCATACATCCTGTGAT
DNA 2: ATCACAGGATGTATGGCCTTGACACGTGCCTGGAGACTAGGGAGTAATCCCCTTGGCGGTTAAAACGCGGGGGACAGCGCGTACGTGCGTTTAAGCGGTGCTAGAGCTGTCTACGACCAATTGAGCGGCCTCGGCACCGGGATTCTCCAGGAT
modifications: reconstituted with mouse histones H2A, H2B, H3.3 and H4
B4: the binding signal is 2.87 log2 enrichment (bound/unbound, relative to Widom 601) in assay [1] and 2.23 log2 enrichment (bound/unbound, relative to Widom 601) in assay [2].

B5: 130 (nucleosome)
DNA 1: ATCCTGGAGAATCCCGGTGCCGAGGCCGCTCAATTGGTCGTAGACAGCTCTAGCACCGCTTAAACGCACGTACGCGCTGTCCCCCGCGTTTTAACCGCCAAGGGGATTACTCCCTAGTCTCCAGGCACGTGTTCAAGGCCAACATCCTGTGAT
DNA 2: ATCACAGGATGTTGGCCTTGAACACGTGCCTGGAGACTAGGGAGTAATCCCCTTGGCGGTTAAAACGCGGGGGACAGCGCGTACGTGCGTTTAAGCGGTGCTAGAGCTGTCTACGACCAATTGAGCGGCCTCGGCACCGGGATTCTCCAGGAT
modifications: reconstituted with mouse histones H2A, H2B, H3.3 and H4
With B5, the binding signal in assay [1] was 1.7 log2 enrichment (bound/unbound, relative to Widom 601); in assay [2], 1.35 log2 enrichment (bound/unbound, relative to Widom 601).

B6: 131 (nucleosome)
DNA 1: ATCCTGGAGAATCCCGGTGCCGAGGCCGCTCAATTGGTCGTAGACAGCTCTAGCACCGCTTAAACGCACGTACGCGCTGTCCCCCGCGTTTTAACCGCCAAGGGGATTACTCCCTAGTCTCCAGGCACGTGTCTCAAGGCCACATCCTGTGAT
DNA 2: ATCACAGGATGTGGCCTTGAGACACGTGCCTGGAGACTAGGGAGTAATCCCCTTGGCGGTTAAAACGCGGGGGACAGCGCGTACGTGCGTTTAAGCGGTGCTAGAGCTGTCTACGACCAATTGAGCGGCCTCGGCACCGGGATTCTCCAGGAT
modifications: reconstituted with mouse histones H2A, H2B, H3.3 and H4
In the case of B6, the binding signal in assay [1] is 3.61 log2 enrichment (bound/unbound, relative to Widom 601); in assay [2], 3.22 log2 enrichment (bound/unbound, relative to Widom 601).

B7: 15 (nucleosome)
DNA 1: ATCCTGGAGAATCCCGGTCAAGGCCACGCTCAATTGGTCGTAGACAGCTCTAGCACCGCTTAAACGCACGTACGCGCTGTCCCCCGCGTTTTAACCGCCAAGGGGATTACTCCCTAGTCTCCAGGCACGTGTCAGATATATACATCCTGTGAT
DNA 2: ATCACAGGATGTATATATCTGACACGTGCCTGGAGACTAGGGAGTAATCCCCTTGGCGGTTAAAACGCGGGGGACAGCGCGTACGTGCGTTTAAGCGGTGCTAGAGCTGTCTACGACCAATTGAGCGTGGCCTTGACCGGGATTCTCCAGGAT
modifications: reconstituted with mouse histones H2A, H2B, H3.3 and H4
Take B7: the binding signal in assay [1] is 1.12 log2 enrichment (bound/unbound, relative to Widom 601); in assay [2], 1.33 log2 enrichment (bound/unbound, relative to Widom 601).

B8: 132 (nucleosome)
DNA 1: ATCCTGGAGAATCCCGGTGCCGAGGCCGCTCAATTGGTCGTAGACAGCTCTAGCACCGCTTAAACGCACGTACGCGCTGTCCCCCGCGTTTTAACCGCCAAGGGGATTACTCCCTAGTCTCCAGGCACGTGTCATCAAGGCCAATCCTGTGAT
DNA 2: ATCACAGGATTGGCCTTGATGACACGTGCCTGGAGACTAGGGAGTAATCCCCTTGGCGGTTAAAACGCGGGGGACAGCGCGTACGTGCGTTTAAGCGGTGCTAGAGCTGTCTACGACCAATTGAGCGGCCTCGGCACCGGGATTCTCCAGGAT
modifications: reconstituted with mouse histones H2A, H2B, H3.3 and H4
Consider B8, for which the binding signal is 3.78 log2 enrichment (bound/unbound, relative to Widom 601) in assay [1] and 3.09 log2 enrichment (bound/unbound, relative to Widom 601) in assay [2].
